From PubChem BioAssay come the findings set out here.

Assay [1] can be described thus: HepG2 liver cancer cell viability effects, profiling panel, resazurin fluorescence, 24 h, PK04 Diversity Set (AID 1172). Note: test concentration not given here. Particulars: higher = more signal.
The nature of assay [2]: basal S. cerevisiae growth modulation, no modifier, primary screen, OD600, strain BY4716, 24 h, basal condition (AID 1173). As to conditions: OD600, 24 h, higher = more signal, called active from +8 up or from −8 down.
Assay [3] can be described thus: MM1S myeloma cell viability, profiling panel, resazurin fluorescence, basal, 24 h, PK04 Diversity Set (AID 1174).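 Note: MM1S multiple myeloma cell line; test concentration not given here.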 As to conditions: higher = more signal, called active from +8 up or from −8 down. (The colour change of resazurin is a common sign of viable cells or microbes.)
Assay [4] deals with Dihydroorotate dehydrogenase (quinone), mitochondrial (Plasmodium falciparum (isolate 3D7)) (UniProt Q08210). Put plainly: PfDHODH enzyme inhibitors, primary screen, biochemical, C-terminal His tag, absorbance 600 nm (AID 1175).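 Note: recombinant parasite enzyme with a five histidine tag at its C terminus; test concentration not given here.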 Particulars: DCIP absorbance 600 nm, higher = more signal, called active from +8 up or from −8 down.
Sequence of Dihydroorotate dehydrogenase (quinone), mitochondrial (Plasmodium falciparum (isolate 3D7)) (Q08210 whole entry, looked up): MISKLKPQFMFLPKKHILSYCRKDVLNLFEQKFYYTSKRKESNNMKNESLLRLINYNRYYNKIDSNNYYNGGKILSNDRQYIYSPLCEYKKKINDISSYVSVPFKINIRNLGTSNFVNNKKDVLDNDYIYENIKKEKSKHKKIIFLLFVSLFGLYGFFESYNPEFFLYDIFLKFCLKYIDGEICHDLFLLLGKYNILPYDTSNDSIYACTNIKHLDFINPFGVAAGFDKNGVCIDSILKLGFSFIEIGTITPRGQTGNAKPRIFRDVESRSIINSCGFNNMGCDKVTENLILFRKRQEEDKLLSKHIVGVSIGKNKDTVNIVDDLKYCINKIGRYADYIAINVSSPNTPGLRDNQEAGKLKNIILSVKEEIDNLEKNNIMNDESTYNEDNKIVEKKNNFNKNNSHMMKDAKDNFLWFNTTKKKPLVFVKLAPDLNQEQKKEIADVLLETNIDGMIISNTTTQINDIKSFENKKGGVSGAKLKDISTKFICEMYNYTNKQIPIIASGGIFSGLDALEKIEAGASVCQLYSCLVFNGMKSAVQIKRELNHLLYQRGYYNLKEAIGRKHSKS
A short description of assay [5]: P. aeruginosa biofilm formation inhibitors, primary screen, strain PAO1, LB-PBS medium, absorbance 600 nm (AID 1176). Note: test concentration not given here. As to conditions: P. aeruginosa PAO1 growth/biofilm, A600, 12 h; higher = more signal.
The nature of assay [6]: S. cerevisiae RM11-1a growth modifiers, primary screen, strain RM11-1a, OD600, basal, 24 h (AID 1177).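 Note: cultures grown under basal conditions with no added stressor; test concentration not given here.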 Particulars: OD600, 24 h, higher = more signal, called active from +8 up or from −8 down.
Assay [7] can be described thus: E. coli acrAB mutant growth effects, primary screen, E. coli filamentation inducers, strain DRC39, OD650, 24 h (AID 1178).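 Note: growth measured as culture turbidity by optical density at 650 nm; test concentration not given here.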 Particulars: higher = more signal, called active from +8 up or from −8 down.
A short description of assay [8]: E. coli acrAB mutant growth effects, primary screen, E. coli filamentation inducers, strain DRC39, OD650, 48 h (AID 1179).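 Note: screen aims at cell division blockers that make cells filament.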 As to conditions: E. coli DRC39 delta-acrAB growth, higher = more signal, called active from +8 up or from −8 down.
A short description of assay [9]: RPMI8226 myeloma cell viability, profiling panel, resazurin fluorescence, basal, 24 h, PK04 Diversity Set (AID 1180).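 Note: RPMI8826 multiple myeloma cell line at 5000 cells per well; test concentration not given here.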 Particulars: higher = more signal.
Assay [10] has as its target E3 ubiquitin-protein ligase XIAP (Homo sapiens) (UniProt P98170). The assay is described as follows: XIAP binders, primary screen, biophysical, small-molecule microarray, fluorescence 635 nm (AID 1181).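 Note: score merges 667 nm emission and signal to noise over triplicate slides.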 As to conditions: small-molecule microarray binding, higher = more signal.

Activity calls are given as the source filed them. Unless noted, the rule behind the calls is not given here.

Sequence of E3 ubiquitin-protein ligase XIAP (Homo sapiens) (P98170 whole entry, looked up): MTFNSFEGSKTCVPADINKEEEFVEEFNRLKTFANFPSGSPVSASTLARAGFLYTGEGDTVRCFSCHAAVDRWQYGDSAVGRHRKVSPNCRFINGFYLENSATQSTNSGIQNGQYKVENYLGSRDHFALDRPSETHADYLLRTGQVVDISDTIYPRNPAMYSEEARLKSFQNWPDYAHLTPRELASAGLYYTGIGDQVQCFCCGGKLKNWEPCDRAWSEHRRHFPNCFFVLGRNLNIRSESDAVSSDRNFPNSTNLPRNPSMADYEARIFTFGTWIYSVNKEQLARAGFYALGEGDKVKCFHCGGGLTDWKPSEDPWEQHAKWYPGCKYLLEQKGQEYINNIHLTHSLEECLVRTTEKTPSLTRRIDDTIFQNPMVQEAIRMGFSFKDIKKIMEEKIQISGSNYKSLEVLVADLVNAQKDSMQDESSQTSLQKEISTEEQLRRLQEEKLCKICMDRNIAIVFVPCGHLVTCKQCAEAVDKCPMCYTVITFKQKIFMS

For the molecule `COCCOC(=O)N1C(=O)[C@@]2(c3cc(C#CC4=CCCCC4)ccc31)[C@H](c1ccc(O)cc1)N1[C@H](c3ccccc3)[C@H](c3ccccc3)OC(=O)[C@H]1[C@@H]2C(N)=O`, the z-score in assay [1] is -0.74; in assay [2], -0.167 (inactive); in assay [3] it was -1.85 (inactive); in assay [5], 0.318 (inactive); in assay [6], 0.654 (inactive); in assay [7] it was 0.066 (inactive). The z-score in assay [8] was 0.552 (inactive); in [9] it was -2.95. The figures for the composite z-score in assay [4] and in [10] were -1.06 (inactive) and 0.0435, respectively.

`C=C(COC)/C(=C/C[C@@H](OC(C)=O)c1ccc(OCCO)cc1)c1cc(C(=O)OC)ccc1OC`: the z-score in assay [1] is 0.453; in [2], 0.166 (inactive); in [3], -0.252 (inactive); in [5] it was 0.862 (inactive); in [6], 0.303 (inactive); in assay [7], 0.193 (inactive). In addition, the z-score in assay [8] is 0.0514 (inactive); in [9], -0.395. The composite z-score is -0.72 (inactive) in [4] and -0.353 in assay [10].

`CCCC=C(CCC)[C@@H](NS(=O)(=O)c1cccs1)c1ccc(C(=O)OC)cc1`: the z-score in assay [1] is -0.395; in assay [2], 0.91 (inactive); in [3], 1.18 (inactive); in [5], 0.535 (inactive); in [6] it was 1.59 (inactive); in [7], 0.588 (inactive). Besides, the values for the z-score in assay [8] and in assay [9] were -0.424 (inactive) and -5.85, respectively. The composite z-score in assay [4] was 0.335 (inactive); in [10] it was 0.0248.

For `C=CCOC(=O)[C@H]1[C@@H]2C(=O)O[C@@H](c3ccccc3)[C@@H](c3ccccc3)N2[C@@H](c2ccc(OCCOC(=O)[C@@H]3C[C@@H]4C(=O)N5CCC[C@H]5C(=O)N4[C@@H]3c3cccc(OCCO)c3)cc2)[C@]12C(=O)Nc1ccccc12`, the z-score was -1 in assay [1]; 1.15 (inactive) in assay [2]; 0.0098 (inactive) in assay [3]; 2.06 (inactive) in [5]; 1.76 (inactive) in assay [6]; -0.701 (inactive) in assay [7]. Besides, the z-score is -1.5 (inactive) in assay [8] and -0.0769 in assay [9]. In addition, the composite z-score in [4] was 0.613 (inactive); in [10], -0.22.

As to `CN(C)C(=O)[C@]1(Cc2ccccc2N=[N+]=[N-])N=C(c2ccc(OCCCO)cc2)O[C@@H]1c1ccccc1`, the z-score was 0.0707 in [1]; -1.87 (inactive) in [2]; -0.597 (inactive) in assay [3]; -1.49 (inactive) in [5]; 0.504 (inactive) in [6]; 0.651 (inactive) in assay [7]. The z-score was 1.15 (inactive) in [8] and 0.0542 in [9]. The figures for the composite z-score in assay [4] and in [10] were 0.209 (inactive) and -0.141, respectively.

In the case of `O=C(NCC(F)(F)F)[C@@H]1c2ccccc2C(=O)N(C2CCCCC2)[C@H]1c1ccc(CO)cc1`, the z-score is -0.501 in [1]; 0.804 (inactive) in assay [2]; -0.435 (inactive) in assay [3]; -0.255 (inactive) in assay [5]; 1.11 (inactive) in assay [6]; -0.0514 (inactive) in assay [7]. Moreover, the results for the z-score in [8] and in assay [9] were -0.335 (inactive) and 0.538, respectively. Also, the figures for the composite z-score in [4] and in [10] were 0.843 (inactive) and 0.056, respectively.

For the molecule `COc1ccc([Si](C)(C)[C@@H]2[C@@H](CCO)O[C@]3(C(=O)N(Cc4ccc(N5C(=O)COc6ccccc65)cc4)c4ccccc43)[C@H]2C)cc1`, the z-score in assay [1] is -1.59; in assay [2], 1.54 (inactive); in assay [3], -2.01 (inactive); in [5], 2.5 (inactive); in assay [6] it was 4.73 (inactive); in assay [7], -0.238 (inactive). In addition, the z-score was -0.639 (inactive) in assay [8] and -3.64 in assay [9]. In addition, the results for the composite z-score in [4] and in assay [10] were -0.0524 (inactive) and -0.0559, respectively.

In the case of `C[C@@]1([C@@H](NC(=O)c2ccccc2)c2ccc(-c3ccccc3)cc2)C[C@H]1C1CCCCC1`, the z-score in assay [1] is -1.32; in assay [2], 1.14 (inactive); in assay [3], -1.93 (inactive); in assay [5], 1.57 (inactive); in assay [6] it was 0.0656 (inactive); in assay [7], -1.59 (inactive). Moreover, the z-score in assay [8] is -1.17 (inactive); in [9] it was -0.675. For the same molecule, the values for the composite z-score in [4] and in [10] were -0.712 (inactive) and -0.117, respectively.

With `CCOC(=O)C[C@H]1[C@H](OC(=O)Cc2ccc3c(c2)OCO3)[C@@H](NC(=O)c2ccc(-c3ccccc3)cc2)c2cc(OCCCO)ccc2N1C(=O)c1ccc2ccccc2n1`, the z-score in assay [1] was 0.138; in assay [2], -2.85 (inactive); in assay [3] it was 0.878 (inactive); in assay [5], -0.906 (inactive); in assay [6], -1.63 (inactive); in assay [7], 1.26 (inactive). Moreover, the z-score in assay [8] was 0.455 (inactive); in assay [9] it was 0.356. Further, the composite z-score in assay [4] was -2.91 (inactive); in assay [10], -0.102.

With `C=C(CCCC)C(=O)CC[C@@H](OC(=O)c1cccnc1)c1ccc(CO)o1`, the z-score in assay [1] was 0.154; in assay [2], -0.594 (inactive); in [3], -0.16 (inactive); in assay [5], 0.555 (inactive); in assay [6], 0.0671 (inactive); in assay [7] it was 0.186 (inactive). In addition, the results for the z-score in assay [8] and in assay [9] were -0.0608 (inactive) and 0.0739, respectively. Also, the composite z-score in [4] was -1.05 (inactive); in [10] it was 0.0256.

As for `O=C1C2C=CC(C(O)C(c3ccccc3)c3ccccc3)N(n3cnnc3)C2C(=O)N1Cc1ccccc1` (stereo not given), the z-score in [1] was 0.264; in [2], -1.94 (inactive); in assay [3], -1.15 (inactive); in [5], 0.285 (inactive); in [6] it was -0.255 (inactive); in assay [7], -0.514 (inactive). In addition, the values for the z-score in assay [8] and in [9] were -0.305 (inactive) and -1.11, respectively. In addition, the figures for the composite z-score in assay [4] and in [10] were -0.436 (inactive) and 0.223, respectively.

As to `N#Cc1ccc(NN2C(C(O)c3c(F)cccc3Cl)C=CC3C(=O)N(c4ccccc4)C(=O)C32)cc1` (stereo not given), the z-score was -1.31 in assay [1]; 0.566 (inactive) in [2]; -0.392 (inactive) in [3]; 1.01 (inactive) in assay [5]; -0.0762 (inactive) in [6]; -0.731 (inactive) in [7]. In addition, the figures for the z-score in [8] and in [9] were -0.445 (inactive) and -0.739, respectively. Moreover, the composite z-score in assay [4] was 1.67 (inactive); in assay [10] it was 0.585.
